An excerpt weighted towards active compounds, which were near 3.1% of everything screened.
Peg3 promoter – Peg3 promoter-driven luciferase inhibitors, primary screen, cell-based, HeLa, luciferase luminescence | inhibition, % at 20 µM | 360,000 tested, 1.7% active | HeLa PEG-Prom luciferase reporter, overnight;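 active = inhibition of at least 50% at 20 µM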
HIF-2a block – HIF-2a reporter inhibitors, primary screen, luminescence, 786-0 RCC cells. 786-0 RCC cells HIF-2a reporter, luciferase luminescence, overnight. 360,000 tested, 0.72% active. AID 624352, 2012. inhibition, % at 18.8 µM;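 active = inhibition of the luminescence signal of 40% or more relative to plate controls, in a single-dose primary screen at 18.75 µM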
KKLEB tox – cytotoxicity in KKLEB CF airway cells, primary screen, cytotoxicity control for CF NF-kB inhibitor project, cell-based, uHTS, fluorescence assay plates. KKLEB CF airway cells viability, ATPlite luminescence, overnight; hits give low values; cells stimulated with P. aeruginosa culture filtrate. activity change (cytotoxicity), % at 5 µM. 360,000 tested, 0.36% active. AID 602141, 2011;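 active = corrected activity change at or below -50% at 5 µM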
TRAIL sens C8 – viability loss with TRAIL in NB7+C8 cells, primary screen, TRAIL sensitizer project, cell-based, ATPlite luminescence; 360,000 tested, 1% active; inhibition (viability loss, TRAIL sensitization), % at 10 µM;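 active = compounds causing at least 50% loss of cell viability in the single-dose screen, relative to plate controls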
PPC-1+TRAIL kill – compounds killing PPC-1 cancer cells with TRAIL present, primary screen, TRAIL potentiator project, ATPLite luminescence, uHTS; cell killing (% activity), % at 4 µM or 5 µM; PPC-1 cells + TRAIL, ATPLite viability luminescence; 220,000 tested, 0.41% active; AID 1443, 2008;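 active = cell killing above 50% in the first pass at 4 µM, then a duplicate retest at 5 µM averaging 50% or more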;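 note: plate controls were cells with TRAIL plus DMSO for no effect and medium-only wells lacking cells for full effect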
CF NFkB inh – inhibitors of PAF-induced NF-kB signaling, primary screen, cell-based, GFP fluorescence, uHTS | KKLEB NF-kB-GFP reporter, GFP fluorescence overnight | 360,000 tested, 0.86% active | AID 588850, 2011 | inhibition, % at 5 µM;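 active = at least 50% inhibition at 5 µM, scaled per plate between neutral and stimulator controls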;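 note: PAF is a Pseudomonas aeruginosa culture filtrate used as stimulus; plate controls were PAF-stimulated DMSO wells for no effect and unstimulated DMSO wells for full effect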
The depositor's hits bear a star; / = no result given.

SMILES	Peg3 promoter	HIF-2a block	KKLEB tox	TRAIL sens C8	PPC-1+TRAIL kill	CF NFkB inh
COc1ccc2c(c1)CC/C(=C/c1ccccn1)C2=O	-101.9	-195.0	-2.6	43.6	/	10.5
COc1cccc(-n2c(SCC(=O)N3CCc4ccccc43)nnc2-c2c[nH]c3ccccc23)c1	100.8*	3.9	-57.9*	59.2*	5.6	60.1*
Cc1noc(C)c1C(=O)OC(C)C(=O)c1ccc(C(C)(C)C)cc1 (stereo not drawn)	-4.3	-1.7	10.8	-7.6	/	-15.8
CCCN1CCC(C(=O)NC(c2ccc(Cl)cc2)c2ccsc2)CC1 (stereo not drawn)	-16.1	5.7	9.8	-14.8	/	-4.0
O=C(c1ccccc1)N1CCN(c2ncnc3c2cnn3-c2ccccc2)CC1	-48.0	-128.0	-1.9	2.7	0.8	-8.2
O=C(CSc1nnc(C2CC2)n1Cc1ccccc1)N1CCNC1=O	-3.1	14.8	-6.6	-6.4	/	0.4
Cc1cc(N/C=C/C(=O)c2ccccc2)ccc1Br	-298.9	-183.4	-31.2	43.0	/	5.2
CCN1CCN(c2ccc(Nc3ccnc4ccccc34)cc2)CC1	61.1*	20.3	-18.5	39.9	/	35.0
CCOc1ccc(S(=O)(=O)Nc2cccc(C(=O)NCC3CCCO3)c2)cc1 (stereo not drawn)	14.3	10.1	5.8	7.1	/	14.9
COc1ccc(C(=O)Oc2ccc(F)cc2C(=O)/C=C/c2ccc(OC)c(OC)c2)cc1	18.6	3.7	-15.3	11.0	23.2	12.5
CC(C)OCCCNC1=C(Cl)C(=O)c2ccccc2C1=O	-229.8	63.9*	-23.7	0.5	32.9	6.8
COC(=O)Cc1ccc2sc(-c3ccccc3)nc2c1	-112.6	-183.4	-5.3	62.5*	44.5	3.9
COc1ccc(C[C@H]2CN3C(=NC[C@H]3Cc3ccccc3)N2CCNC(=O)CCC2CCCCC2)cc1	89.5*	-5.9	-16.0	23.5	-4.4	22.4
O=C(Nc1cc(Cl)cc(Cl)c1)c1ccc(Cn2c(=O)[nH]c3ccsc3c2=O)cc1	30.4	0.3	-50.2*	-3.3	5.9	54.5*
Cc1cc(C)c2nc3nc(C)c(C)cc3c(N)c2c1	65.6*	-9.9	-2.8	12.6	11.5	-115.3
c1ccc2sc(Sc3ncnc4sccc34)nc2c1	-56.0	-40.8	-43.8	-13.0	13.2	72.0*
Cc1nn(Cc2c(Cl)cccc2Cl)c(C)c1NC(=O)c1cn(-c2ccccc2)nc1-c1ccccc1	114.5*	34.2	-42.0	75.9*	29.8	23.1
Oc1cc(NCc2ccc(Cl)cc2)cc2cccnc12	-1.1	10.2	10.4	9.2	/	20.2
Cc1nc(-c2cccc(NC(=O)c3ccc(Cl)c(S(=O)(=O)N4CCCC4)c3)c2)cs1	55.0*	-37.5	-6.0	12.8	/	-6.0
Cc1cc(SCC(=O)N/N=C/c2ccc(O)c(O)c2)nc2ccccc12	22.3	14.3	-1.9	19.6	/	7.0
COc1cc(NC(=O)COc2ccccc2Cl)ccc1NC(=O)c1cccs1	-49.6	-163.5	-5.9	-16.7	/	16.4
CCOc1ccc(OCC(=O)N(CCC2=CCCCC2)c2c(N)n(Cc3ccccc3)c(=O)[nH]c2=O)cc1	82.7*	4.1	-61.5*	56.1*	/	71.8*
Clc1ccc2c(N/N=C/c3cccc(Br)c3)ccnc2c1	76.1*	-82.0	-17.1	13.9	0.3	-34.3
CCN(CC)CC(=O)Nc1cccc2c1C(=O)c1ccccc1C2=O	8.4	-13.7	-12.3	0.7	-12.4	-50.7
CNc1ccc(Br)cc(C(=O)/C=C/c2cccc(Cl)c2Cl)c1=O	105.6*	13.4	-20.1	5.4	-0.7	46.0
SMILES	Peg3 promoter	HIF-2a block	KKLEB tox	TRAIL sens C8	PPC-1+TRAIL kill	CF NFkB inh
COc1ccc(S(=O)(=O)N(C(=O)c2ccco2)c2cc3sc(=O)oc3c3ccccc23)cc1	19.4	-11.8	-31.1	40.5	-3.6	70.6*
CCOC(=O)c1ccc(Nc2sc(C(=O)c3cccc([N+](=O)[O-])c3)c(N)c2C#N)cc1	52.2*	3.7	-7.8	37.9	5.4	-4.9
O=C(Nc1nccs1)c1sc2ccccc2c1Cl	-75.5	-67.6	-25.9	74.3*	38.8	0.2
O=c1[nH]c2ccccc2nc1/C=C/c1ccc(Cl)cc1	-177.2	-265.8	-20.8	73.1*	38.0	3.9
Cc1nn2cc(-c3ncc(C(F)(F)F)cc3Cl)cnc2c1Br	-66.8	-57.1	-0.4	12.2	36.8	3.4
c1ccc(-c2cc3c(ccc4nonc43)nn2)cc1	-106.2	-116.6	12.8	2.8	2.2	-57.7
CS(=O)(=O)N1CCN(C(=O)c2cc(-c3cccnc3)nc3ccc(Cl)cc23)CC1	4.3	6.3	-13.2	-1.1	23.3	5.4
COc1ccc(NC(=O)Nc2c(C)n(C)n(-c3ccccc3)c2=O)c(OC)c1	-5.8	4.4	18.0	-0.4	/	-9.9
Cc1ccsc1C(=O)Nc1ccc(S(=O)(=O)N2CCOCC2)cc1	-26.2	-32.9	0.8	-1.7	/	4.7
COc1ccc(NC(=O)c2oc3ccc(S(=O)(=O)N4CCC5(CC4)OCCO5)cc3c2C)cc1	69.5*	0.9	-18.7	21.7	17.7	-11.4
CN1CCN(c2ccc(S(=O)(=O)N3CCCCC3)cc2NC(=O)/C=C/c2ccc(OC(F)F)cc2)CC1	75.9*	10.5	-10.1	11.3	/	16.7
COCCOC(=O)c1[nH]c2c(c1C)C(=O)CC(c1cc(OC)ccc1OC)C2 (stereo not drawn)	8.4	-27.1	-5.8	16.9	5.4	30.6
Clc1ccccc1-c1nc(-c2ccccc2)n[nH]1	-201.9	-225.5	0.6	21.3	8.8	-8.3
CC1=CC(=O)C(Sc2ccc(C)cc2)=CC1=O	59.8*	10.4	-35.7	-6.4	/	79.8*
C#CCOCCOCCOCCNc1nc(N2CCN(C(=O)CCCCCCCCCCNC(=O)[C@H](CCCCN)n3cc(C)nn3)CC2)nc(N2CCN(C(=O)CCCCCCCCCCNC(=O)[C@@H]([C@H](C)CC)n3cc(CCCCCN)nn3)CC2)n1	94.0*	4.1	11.2	97.0*	/	4.2
Cc1nn(-c2cccc(C(F)(F)F)c2)c(Cl)c1/C=N/Nc1cccc(C(=O)O)c1	-249.8	-63.3	6.7	-7.8	21.6	0.7
Brc1ccccc1OCCNCc1ccccc1	-63.9	-97.4	5.3	1.8	10.6	3.9

Bioassay records as filed in PubChem.
